Assay results reported in PubChem BioAssay (Tox21).
The source made the active and inactive calls. Calls come from the whole dose curve; as a rule, active = well fitted curve in the direction sought with a large enough effect in the repeat runs; inconclusive = weak or mixed curves; inactive = flat fitted curve, though single readings scatter.

Test: qHTS assay to test for compound auto fluorescence at 535 nm (green) in HepG2 cell free culture (AID 720686)
Settings: Cell-free medium, green autofluorescence 485/535 nm; series mostly up to 91.3 µM

Compound	outcome
Clc1cc(Cl)c(Cl)cc1Cl	inactive
NCc1cccc(CN)c1	inactive
O=S(=O)(O)CCS	inactive
CCCCCCCCC	inactive
OCCOCCOCCOCCO	inactive
CCCCCCCCCCCCN	inactive
O=[N+]([O-])C(CO)(CO)CO	inactive
NCCc1ccc(O)c(O)c1	inactive
CC1=C(CC(=O)O)c2cc(F)ccc2/C1=C\c1ccc(S(C)=O)cc1 (configuration not stated)	inactive
CCCCC/C=C\C/C=C\CCCCCCCC(=O)OC	inactive
C/C=C(C)/C=C/C=C(C)C	inactive
OC[C@@H](O)[C@@H](O)[C@H](O)[C@@H](O)CO	inactive
CC#C[C@]1(O)CC[C@H]2[C@@H]3CCC4=CC(=O)CCC4=C3[C@@H](c3ccc(N(C)C)cc3)C[C@@]21C	inactive
Nc1nc2ncc(CNc3ccc(C(=O)N[C@@H](CCC(=O)O)C(=O)O)cc3)nc2c(=O)[nH]1	inactive
CCOC(=O)/C=C\C(=O)OCC	inactive
CCCCNC(N)=O	inactive
Cc1cc(Cc2ccc(N)c(C)c2)ccc1N	inactive
Oc1c(Cl)cc(Cl)c(Cl)c1Cl	inactive
Clc1ccc(Cl)c(Cl)c1Cl	inactive
Cc1cc(=O)[nH]c(C(C)C)n1	inactive
CCC(C)C=O (configuration not stated)	inactive
Cn1c([N+](=O)[O-])cnc1COC(N)=O	inactive
CC1(C)CC(N=C=O)CC(C)(CN=C=O)C1 (configuration not stated)	inactive
CCCCC(CC)COC(=O)CCCCCCCC(=O)OCC(CC)CCCC (configuration not stated)	inactive
NC(=O)/N=N/C(N)=O	inactive
CCC(=O)O	inactive
CC(C)(CO)COC(=O)C(C)(C)CO	inactive
